# Source: the supplement of paper PMC8728848
# About 410 targets per protein were measured; listed, in parts, are those with the strongest signals and a random draw of the rest.
# Columns and labels:
# Assay in all cases: glycan array binding signal (z-score within array); higher = stronger binding
# Conditions in all cases: glycan notation: IUPAC condensed, linker removed
# [1] = test system: Gal(b1-4)GlcNAc(b1-3)Gal(b1-4)GlcNAc(b1-3)Gal(b1-4)GlcNAc
# Summary of the method: (§1)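 Arrays were curated from the Consortium for Functional Glycomics database, 3228 in total, and kept only where the protein sequence was available. Binding is expressed as a within-array Z-score. This score was averaged across arrays of the same protein sequence at different concentrations or buffers and across linkers, and negative values can be read as non-binding.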
# [2] = test system: Gal(b1-4)GlcNAc(b1-6)[Gal(b1-3)]GalNAc
# Summary of the method: as §1
# [3] = test system: Gal(b1-4)GlcNAc(b1-3)Gal(b1-4)GlcNAc(b1-3)Gal(b1-4)GlcNAc(b1-3)Gal(b1-4)GlcNAc(b1-3)Gal(b1-4)GlcNAc(b1-2)Man(a1-3)[Gal(b1-4)GlcNAc(b1-3)Gal(b1-4)GlcNAc(b1-3)Gal(b1-4)GlcNAc(b1-3)Gal(b1-4)GlcNAc(b1-3)Gal(b1-4)GlcNAc(b1-2)Man(a1-6)]Man(b1-4)GlcNAc(b1-4)[Fuc(a1-6)]GlcNAc
# Summary of the method: as §1
# [4] = test system: Gal(b1-4)GlcNAc(b1-3)Gal(b1-4)GlcNAc(b1-3)Gal(b1-4)GlcNAc(b1-3)Gal(b1-4)GlcNAc(b1-3)Gal(b1-4)GlcNAc(b1-3)Gal(b1-4)GlcNAc(b1-2)Man(a1-3)[Gal(b1-4)GlcNAc(b1-3)Gal(b1-4)GlcNAc(b1-3)Gal(b1-4)GlcNAc(b1-3)Gal(b1-4)GlcNAc(b1-3)Gal(b1-4)GlcNAc(b1-3)Gal(b1-4)GlcNAc(b1-2)Man(a1-6)]Man(b1-4)GlcNAc(b1-4)GlcNAc
# Summary of the method: as §1
# [5] = test system: Gal(b1-4)GlcNAc(b1-3)[Fuc(a1-3)GlcNAc(b1-6)]Gal(b1-4)Glc
# Summary of the method: as §1
# [6] = test system: Gal(b1-4)GlcNAc(b1-3)Gal(b1-4)[Fuc(a1-3)GlcNAc(b1-6)]Gal(b1-4)Glc
# Summary of the method: as §1
# [7] = test system: Gal(b1-4)GlcNAc(b1-3)Gal(b1-4)GlcNAc
# Summary of the method: as §1
# [8] = test system: Gal(b1-4)GlcNAc(b1-3)Gal(b1-4)[Fuc(a1-3)]GlcNAc(b1-3)Gal(b1-4)[Fuc(a1-3)]GlcNAc
# Summary of the method: as §1
# [9] = test system: Gal(b1-4)GlcNAc(b1-3)GalNAc
# Summary of the method: as §1
# [10] = test system: Gal(b1-4)GlcNAc(b1-3)Gal(b1-4)GlcNAc(b1-3)GalNAc
# Summary of the method: as §1
substance,measurement,setting,value
"GspB (Streptococcus gordonii), Q939N5",glycan array binding signal (z-score),[1],-0.783
same,glycan array binding signal (z-score),[2],-0.739
AgI/IIC123-GFP (Streptococcus mutans),glycan array binding signal (z-score),[3],5
same,glycan array binding signal (z-score),[4],1.82
same,glycan array binding signal (z-score),[5],0.19
"SiiE (Salmonella typhimurium), A0A0H3NVH0",glycan array binding signal (z-score),[1],0.446
same,glycan array binding signal (z-score),[6],-0.187
"BambL (Burhholderia ambifaria), Q0B4G1",glycan array binding signal (z-score),[7],-0.314
Epa22,glycan array binding signal (z-score),[8],-0.575
same,glycan array binding signal (z-score),[9],-0.621
same,glycan array binding signal (z-score),[5],-0.173
AgI/II Vhelical-GFP (Streptococcus mutans),glycan array binding signal (z-score),[3],-0.113
same,glycan array binding signal (z-score),[10],6.41
"Wza (Escherichia coli), P0A930",glycan array binding signal (z-score),[1],2.94
